# Assay outcomes as filed in PubChem BioAssay.
# A selection: hits, their analogues and other compounds. The true share with any hit is near 5.7%.
# JMJD2E inh = qHTS Assay for Inhibitors of Human Jumonji Domain Containing 2E (JMJD2E). Lysine-specific demethylase 4E (Homo sapiens), B2RXH2. JMJD2E catalytic domain, FDH-coupled NADH fluorescence (FDH is formaldehyde dehydrogenase). Potency, µM (titrated, usually from 57.1 µM), for the others: top-dose activity change, negative = inhibition, usual class: inhibitors. actives 1.6% (n = 230,000); active means well fitted inhibition curve with a large enough effect, not every such curve was filed as active; inconclusive means small, poorly fitted or top-dose-only effect, or another doubt; inactive means no such curve, though single readings can be large or run the other way;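 further: potency means the concentration at half of the fitted maximal effect; 0% = wells with enzyme and -100% = buffer wells without enzyme; nearly all actives have a fitted effect of over 50% in size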
# Target sequence (B2RXH2 1-337 limits assumed): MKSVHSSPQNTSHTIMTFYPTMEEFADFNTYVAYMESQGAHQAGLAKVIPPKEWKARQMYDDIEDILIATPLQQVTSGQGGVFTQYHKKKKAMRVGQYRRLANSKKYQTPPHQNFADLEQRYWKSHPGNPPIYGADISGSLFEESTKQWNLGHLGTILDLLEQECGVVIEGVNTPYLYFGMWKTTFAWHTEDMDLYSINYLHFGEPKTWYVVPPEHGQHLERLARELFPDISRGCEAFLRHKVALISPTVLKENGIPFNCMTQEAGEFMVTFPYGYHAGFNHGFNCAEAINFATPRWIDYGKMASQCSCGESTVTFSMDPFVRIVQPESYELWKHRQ
# L3MBTL1 inh = qHTS Assay for the Inhibitors of L3MBTL1; AlphaScreen L3MBTL1–H3K9me1 peptide binding; actives 0.66% (n = 230,000); Potency, µM (doses to about 57.1 µM), inactives show top-dose activity, negative = inhibition, actives largely listed as inhibitors; Lethal(3)malignant brain tumor-like protein 1 (Homo sapiens), Q9Y468; further: potency means the concentration at half of the fitted maximal effect; on the % scale 0 is the no-effect control and ±100 the full control effect; nearly all actives have a fitted effect of over 60% in size
#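 AlphaScreen assay: L3MBTL1 (50 nM final) was preincubated 30 min at room temperature with biotinylated H3(1-15)K9me1 peptide (75 nM final), then 30 min with library compounds; streptavidin donor and nickel chelate acceptor beads (10 ug/mL final) added, 30 min dark.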
# PI5P4K alpha inh = qHTS for Inhibitors of phosphatidylinositol 5-phosphate 4-kinase (PI5P4K) | actives 1.2% (n = 330,000) | Phosphatidylinositol 5-phosphate 4-kinase type-2 alpha (Homo sapiens), P48426 | AID 652105, 2013 | max response, % | PI5P4Kalpha enzyme, ADP-Glo luminescence, 60 min; hits give low values; active means max response of -50% or lower; inconclusive means between -30% and -50%; inactive means -30% or higher; further: value at the top dose of about 77 µM; on the % scale 0 is the no-effect control and ±100 the full control effect
#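 Compounds were pin-transferred onto PI5P4Kalpha and substrate in HEPES pH 7.4 buffer with EGTA, CHAPS and 5% DMSO. ATP (5 microM final) started the reaction, which ran 60 minutes at room temperature before ADP-Glo detection.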
# BAZ2B inh = qHTS Assay for Inhibitors of BAZ2B; AlphaScreen BAZ2B-H3K14Ac peptide displacement; actives 4.4% (n = 360,000); Potency, µM (top dose mostly 114 µM), for the others: at the highest dose activity change, negative = inhibition, most hits filed as inhibitors; AID 504333, 2011; further: potency means the concentration at half of the fitted maximal effect; on the % scale 0 is the no-effect control and ±100 the full control effect; nearly all actives have a fitted effect of over 60% in size
#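 AlphaScreen displacement of biotin-H3(5-23)K14Ac peptide (50 nM final) from BAZ2B (50 nM final) in PBS pH 7.4, 0.01% Tween-20; complex preformed 30 min RT, then compounds (top 110 uM) 30 min RT, beads 20 min dark.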
# HP1b binding inh = HTS for Inhibitors of HP1-beta Chromodomain Interactions with Methylated Histone Tails; actives 0.56% (n = 390,000); Potency, µM (highest dose often 114 µM), for inactives: top-dose activity change, negative = inhibition, hits mostly inhibitors; AlphaScreen HP1-beta / biotin-H3K9me3 peptide binding; Chromobox protein homolog 1 (Homo sapiens), P83916; further: potency means the concentration at half of the fitted maximal effect; nearly all actives have a fitted effect of over 70% in size
# Target sequence (P83916 whole entry, looked up): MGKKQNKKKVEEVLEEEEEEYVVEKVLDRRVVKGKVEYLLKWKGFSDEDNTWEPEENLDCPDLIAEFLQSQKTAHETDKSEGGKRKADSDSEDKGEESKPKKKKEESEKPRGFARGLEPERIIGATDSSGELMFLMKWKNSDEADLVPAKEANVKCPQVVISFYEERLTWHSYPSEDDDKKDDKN
#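 AlphaScreen: HP1-beta (50 nM) preformed 30 min with biotin-H3(1-18)K9me3 peptide (50 nM) in PBS pH 7.4, 0.01% Tween-20. Compound added for 30 min at RT, then streptavidin donor/nickel chelate acceptor beads (10 ug/mL) for 30 min.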
# JMJD2A Tudor = qHTS Assay for Inhibitors of JMJD2A-Tudor Domain; Lysine-specific demethylase 4A (Homo sapiens), O75164; AlphaScreen JMJD2A-Tudor / H3K4me3 peptide binding; Potency, µM (highest dose often 114 µM), for inactives: at the highest dose activity change, negative = inhibition, hits mostly inhibitors; actives 4.4% (n = 390,000); further: potency means the concentration at half of the fitted maximal effect; on the % scale 0 is the no-effect control and ±100 the full control effect; nearly all actives have a fitted effect of over 50% in size
# An asterisk follows results filed as active; ? = inconclusive; nt = not tested or not shown; [ ] = another dose, or the depositor's remark. Unless noted, the call rests on the fitted dose curve; in most records, active means well fitted inhibition curve with a large enough effect; inconclusive means small, poorly fitted or top-dose-only effect; inactive means no such curve, though single readings can be large or run the other way.
SMILES,JMJD2E inh,L3MBTL1 inh,PI5P4K alpha inh,BAZ2B inh,HP1b binding inh,JMJD2A Tudor
COc1ccc2c(c1)CC/C(=C\c1ccc(C)o1)C2=O,?,nt,1.6,44.7µM*,?,?
CCOC(=O)C(=O)N1CCN(c2cc3c(cc2[N+](=O)[O-])n(C)c(=O)n3C)CC1,-2.2%,4.8%,-1.1,50.1µM*,33.0%,-7.0%
COc1cccc(/C=N/NC(=O)c2ccc3nc[nH]c3c2)c1O,10µM*,-12.4%,-2.0,?,73.3%,-7.4%[11.4 µM]
COc1ccc(C2C(=O)N(C3CCCCC3)CC(=O)N2C2CCCC2)cc1 (stereo unspecified),-2.3%,-1.4%,nt,-3.2%,11.3%,-8.9%
Fc1cccc(Cl)c1CNc1n[nH]c(-c2ccco2)n1,nt,nt,nt,?,28.1%,-19.5%
COc1ccccc1N1CCN(C(=O)c2ccc3[nH]c(C)c(C)c3c2)CC1,nt,nt,-3.8,?,-23.2%[57 µM],?
O=C(COC(=O)c1ccc(O)cc1)Nc1cc(S(=O)(=O)N2CCCCCC2)ccc1Cl,nt,nt,6.2,nt,nt,nt
CCc1c(C)nc(SCC(=O)N2CC(C)OC(C)C2)[nH]c1=O (stereo unspecified),nt,0.8%,-1.3,-5.4%,19.8%,-6.9%
O=C(NCc1cccc(C(F)(F)F)c1)N1CCN(S(=O)(=O)c2ccccc2F)CC1,nt,nt,1.5,14.7%,20.5%,-3.9%
COc1ccc(C(CNC(=O)CCNS(=O)(=O)c2ccccc2C(F)(F)F)N2CCOCC2)cc1 (stereo unspecified),nt,nt,-10.1,nt,52.4%,-4.1%
CC1CC=CC2C1C(=O)N(Cc1ccccc1)C2c1ccc(/C=C/c2ccccc2)cc1F (stereo unspecified),nt,nt,nt,nt,32.5%,-9.7%
Cc1ccc(-n2nnc(C(=O)Nc3cc(F)ccc3F)c2C)cc1F,nt,nt,nt,6.1%,62.2%,-12.3%
O=C(CSc1ccc2ccccc2c1)NCCc1ccc(O)c(O)c1,?,-27.8%,-24.9,nt,79.4µM*,7.94µM*
N#Cc1nc(-c2ccccc2)oc1NCc1ccco1,?,?,0.4,50.1µM*,15.6%,-29.1%
O=C(NN1C(=O)/C(=C\c2ccc(O)c([N+](=O)[O-])c2)SC1=S)c1ccccc1Cl,-5.9%,-0.1%,-78.0*,39.8µM*,-31.9%,56.2µM*
COc1ccc(OCC(O)CNCCOc2ccccc2OC)c(C(C)(C)C)c1 (stereo unspecified),nt,nt,2.1,50.1µM*,-0.9%,22.4µM*
COc1ccc(OC)c(NC(=O)c2cn3c4c(ccc(Cl)c4c2=O)OC(C)C3)c1 (stereo unspecified),nt,nt,nt,-2.6%,28.1%,-6.3%
CCn1c(CCc2ccccc2)n[nH]c1=S,-0.9%,5.6%,-9.9,-11.3%,18.5%,3.55µM*
CCCn1c(=O)c2sccc2n2c(CCCC(=O)Nc3ccc(Oc4ccccc4)cc3)nnc12,nt,nt,nt,12.7%,90.2%,2.2%
O=[N+]([O-])c1cccc(/C=N/n2cnnc2)c1O,7.6%,-1.7%,?,-6.6%,48.1%,-16.0%
COc1cc(N/N=C/c2ccc(N(C)C)cc2)ncn1,?,?,-7.9,-33.8%,23.2%,-27.5%
CCCc1cc(=O)[nH]c(SCc2nc(-c3ccc(C)cc3)no2)n1,nt,nt,nt,9.1%,17.7%[57 µM],-25.0%
CN(C)S(=O)(=O)c1ccc(NC(=O)c2ccccn2)cc1,3.5%,3.9%,0.1,7.5%,27.2%,-13.0%
COc1ccccc1Nc1nn2c(=O)c3ccc(C(=O)NCc4cccnc4)cc3nc2s1,nt,nt,nt,56.2µM*,nt,nt
COc1ccc(CNCc2cc(C)c(OC)cc2C)c(OC)c1,nt,26.0%,-3.9,50.1µM*,?,20µM*
CCN(CC(=O)Nc1ccc(OC)cc1)C(=O)c1ccc2ccccc2c1,nt,0.2%,-8.4,nt,15.2%,-8.9%
